This note sets out measurements from the supplement of paper PMC9262897, “Low-cost anti-mycobacterial drug discovery using engineered E. coli” (Nature Communications, 2022).

Counter-ions that a name gives are not always drawn. ± gives the standard deviation of the averaged measurements.

In one experiment the test system is E. coli TESEC Mtb DapB. Kind of experiment: growth (OD600 after 10 h); higher = more growth (less inhibition). The settings on record: arabinose induction (level): High; compound 0.1 mM; raw OD600 reference: median of DMSO wells […], cell-free background 0.041. As to the method: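 TESEC E. coli strains in which the native enzyme is deleted and replaced by arabinose-inducible Mtb Asd, DapB, CysH or TrpD, each grown in its selective medium. Strains were screened against the Prestwick library at 0.1 mM and 1% DMSO in 384-well format at low and high arabinose induction. Growth is read as OD600 after 10 h in triplicate.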
In turn, `CC(C)CC(=O)N[C@H](C(=O)N[C@H](C(=O)N[C@@H](CC(C)C)[C@@H](O)CC(=O)N[C@@H](C)C(=O)N[C@@H](CC(C)C)[C@@H](O)CC(=O)O)C(C)C)C(C)C` [Pepstatin A] had a growth of 0.172 ± 0.0073.

Molecule `CCC(C)(CN(C)C)OC(=O)c1ccccc1` (stereo not given) [Amyleine hydrochloride] had a growth of 0.195 ± 0.027.

In turn, `CCCCC1C(=O)N(c2ccccc2)N(c2ccccc2)C1=O` [Phenylbutazone] gave a growth of 0.141 ± 0.0096.

On to `CC(C)(C)NC(=O)[C@@H]1C[C@@H]2CCCC[C@@H]2CN1C[C@@H](O)[C@H](Cc1ccccc1)NC(=O)[C@H](CC(N)=O)NC(=O)c1ccc2ccccc2n1` [Saquinavir mesylate], for which the growth is 0.05287 ± 0.00045.

In turn, `CCCCC1(COC(=O)CCC(=O)O)C(=O)N(c2ccccc2)N(c2ccccc2)C1=O` [Suxibuzone] registered a growth of 0.1763 ± 0.0008.

Molecule `O=C(CCCCC(=O)Nc1c(I)cc(I)c(C(=O)O)c1I)Nc1c(I)cc(I)c(C(=O)O)c1I` [Iodipamide] had a growth of 0.213 ± 0.0095.

Consider `NS(=O)(=O)c1cc(Cl)c(Cl)c(S(N)(=O)=O)c1` [Dichlorphenamide], for which the growth is 0.213 ± 0.007.

`O=C(O)c1ccccc1C(=O)Nc1ccc(S(=O)(=O)Nc2nccs2)cc1` [Phthalylsulfathiazole]: the growth came to 0.212 ± 0.016.

In turn, `Nc1nc(Cl)nc2c1ncn2[C@H]1C[C@H](O)[C@@H](CO)O1` [Cladribine] had a growth of 0.244 ± 0.046.

In the case of `N[C@@H](Cc1cc(I)c(Oc2ccc(O)c(I)c2)c(I)c1)C(=O)O` [Liothyronine], the growth turned out to be 0.232 ± 0.0046.

Molecule `CSc1nc2cc(Cl)c(Oc3cccc(Cl)c3Cl)cc2[nH]1` [Triclabendazole] returned a growth of 0.0562 ± 0.0033.

Regarding `COCCCOc1ccnc(C[S+]([O-])c2nc3ccccc3[nH]2)c1C` (stereo not given) [Rabeprazole Sodium salt], the growth worked out at 0.176 ± 0.021.

In turn, `Cc1cnc(NC(=O)C2=C(O)c3ccccc3S(=O)(=O)N2C)s1` [Meloxicam] registered a growth of 0.201 ± 0.021.

With `COc1cc(C(=O)N2CCOCC2)cc(OC)c1OC` [Trimetozine], the growth was found to be 0.192 ± 0.02.

Take `O=C(O)Cc1ccc(-c2ccccc2)cc1` [Felbinac]: the growth amounted to 0.194 ± 0.014.

`CC(=O)O[C@]1(C(C)=O)CC[C@H]2[C@@H]3C=C(Cl)C4=CC(=O)[C@@H]5C[C@@H]5[C@]4(C)[C@H]3CC[C@@]21C` [Cyproterone acetate]: the growth came to 0.135 ± 0.01.

On to `Cc1ccc(S(=O)(=O)NC(=O)NN2CCCCCC2)cc1` [Tolazamide], for which the growth was found to be 0.214 ± 0.0044.

`CNC[C@H](O)[C@@H](O)[C@H](O)[C@H](O)CO` [Meglumine] registered a growth of 0.199 ± 0.049.

For the molecule `CN1CCCC(CC2c3ccccc3Sc3ccccc32)C1` (stereo not given) [Metixene hydrochloride], the growth is 0.135 ± 0.07.

In the case of `CC(=O)OCC1=C(C(=O)O)N2C(=O)[C@@H](NC(=O)Cc3cccs3)[C@H]2SC1` [Cephalothin sodium salt], the growth worked out at 0.206 ± 0.013.

The experiment is the same for the next values; noted with them: arabinose induction (level): Low; compound 0.1 mM; raw OD600 reference: median of DMSO wells 0.227, cell-free background 0.041.
In the case of `CC(C)CC(=O)N[C@H](C(=O)N[C@H](C(=O)N[C@@H](CC(C)C)[C@@H](O)CC(=O)N[C@@H](C)C(=O)N[C@@H](CC(C)C)[C@@H](O)CC(=O)O)C(C)C)C(C)C` [Pepstatin A], the growth turned out to be 0.246 ± 0.046.

With `CCC(C)(CN(C)C)OC(=O)c1ccccc1` (stereo not given) [Amyleine hydrochloride], the growth came out at 0.209 ± 0.0057.

`CCCCC1C(=O)N(c2ccccc2)N(c2ccccc2)C1=O` [Phenylbutazone]: the growth amounted to 0.152 ± 0.006.

In the case of `CC(C)(C)NC(=O)[C@@H]1C[C@@H]2CCCC[C@@H]2CN1C[C@@H](O)[C@H](Cc1ccccc1)NC(=O)[C@H](CC(N)=O)NC(=O)c1ccc2ccccc2n1` [Saquinavir mesylate], the growth worked out at 0.0578 ± 0.0085.

`CCCCC1(COC(=O)CCC(=O)O)C(=O)N(c2ccccc2)N(c2ccccc2)C1=O` [Suxibuzone] came in with a growth of 0.204 ± 0.009.

As to `O=C(CCCCC(=O)Nc1c(I)cc(I)c(C(=O)O)c1I)Nc1c(I)cc(I)c(C(=O)O)c1I` [Iodipamide], the growth came to 0.239 ± 0.03.

Consider `NS(=O)(=O)c1cc(Cl)c(Cl)c(S(N)(=O)=O)c1` [Dichlorphenamide], for which the growth is 0.256 ± 0.026.

In turn, `O=C(O)c1ccccc1C(=O)Nc1ccc(S(=O)(=O)Nc2nccs2)cc1` [Phthalylsulfathiazole] yielded a growth of 0.239 ± 0.01.

The molecule `Nc1nc(Cl)nc2c1ncn2[C@H]1C[C@H](O)[C@@H](CO)O1` [Cladribine] gave a growth of 0.209 ± 0.018.

As to `N[C@@H](Cc1cc(I)c(Oc2ccc(O)c(I)c2)c(I)c1)C(=O)O` [Liothyronine], the growth was 0.264 ± 0.017.

`CSc1nc2cc(Cl)c(Oc3cccc(Cl)c3Cl)cc2[nH]1` [Triclabendazole] came in with a growth of 0.0542 ± 0.0043.

Consider `COCCCOc1ccnc(C[S+]([O-])c2nc3ccccc3[nH]2)c1C` (stereo not given) [Rabeprazole Sodium salt], for which the growth turned out to be 0.207 ± 0.0085.

`Cc1cnc(NC(=O)C2=C(O)c3ccccc3S(=O)(=O)N2C)s1` [Meloxicam] returned a growth of 0.195 ± 0.0074.

As for `COc1cc(C(=O)N2CCOCC2)cc(OC)c1OC` [Trimetozine], the growth was determined as 0.229 ± 0.0089.

Consider `O=C(O)Cc1ccc(-c2ccccc2)cc1` [Felbinac], for which the growth was 0.206 ± 0.022.

The molecule `CC(=O)O[C@]1(C(C)=O)CC[C@H]2[C@@H]3C=C(Cl)C4=CC(=O)[C@@H]5C[C@@H]5[C@]4(C)[C@H]3CC[C@@]21C` [Cyproterone acetate] returned a growth of 0.131 ± 0.011.

With `Cc1ccc(S(=O)(=O)NC(=O)NN2CCCCCC2)cc1` [Tolazamide], the growth was 0.235 ± 0.015.

In the case of `CNC[C@H](O)[C@@H](O)[C@H](O)[C@H](O)CO` [Meglumine], the growth turned out to be 0.235 ± 0.017.

`CN1CCCC(CC2c3ccccc3Sc3ccccc32)C1` (stereo not given) [Metixene hydrochloride] returned a growth of 0.0594 ± 0.0035.

For the molecule `CC(=O)OCC1=C(C(=O)O)N2C(=O)[C@@H](NC(=O)Cc3cccs3)[C@H]2SC1` [Cephalothin sodium salt], the growth was determined as 0.258 ± 0.0063.
